The source made the active and inactive calls.

A short description of experiment [1]: E. coli DRC41 culture turbidity changes, primary screen, E. coli filamentation inducer project, strain DRC41, OD650, 48 h (AID 1152).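 Note: E. coli MC1000 strain DRC41 lacking acrAB efflux pump and sulA.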 Particulars: E. coli DRC41 (acrAB sulA), higher = more signal, called active from +8 up or from −8 down.
Experiment [2] in a line: small-molecule binders of probe aLefty1, primary screen, biochemical, small-molecule microarray, 635/667 nm fluorescence (AID 1153).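 Note: score merges spot fluorescence with signal-to-noise ratio from the scanned slide images.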 To be noted: higher = more signal.
Experiment [3] is described as follows: PSAC antagonists in infected red cells, primary screen, cell-based, P. falciparum Indochina, OD700, 1 h (AID 1154). To be noted: P. falciparum Indochina infected RBC osmotic lysis, higher = more signal, called active from +8 up or from −8 down.
Experiment [4] is described as follows: PSAC antagonists in infected red cells, primary screen, cell-based, P. falciparum Indochina, OD700, 2 h (AID 1155).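 Note: lysis reports solute entry through the parasite surface anion channel PSAC; channel blockers reduce lysis of infected cells.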 To be noted: P. falciparum Indochina infected erythrocytes, osmotic lysis OD700; higher = more signal, called active from +8 up or from −8 down.
Experiment [5] is described as follows: osmotic lysis modulators in infected erythrocytes, primary screen, PSAC antagonist project, cell-based, P. falciparum Indochina, OD700, 3 h (AID 1156). Particulars: higher = more signal, called active from +8 up or from −8 down.
The nature of experiment [6]: PSAC antagonists in infected red cells, primary screen, cell-based, P. falciparum Indochina, OD700, 18 h (AID 1157). To be noted: P. falciparum Indochina infected erythrocytes, osmotic lysis OD700, 18 h; higher = more signal, called active from +8 up or from −8 down.
Experiment [7] can be described thus: modulators of S6 phosphorylation in cells, primary screen, cell-based, A549, cytoblot, luminescence, serum-stimulated (AID 1158).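 Note: serum-stimulated A549 lung adenocarcinoma cells; signal is phosphorylated S6 detected by cytoblot immunostaining with HRP secondary.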 To be noted: A549 phospho-S6 cytoblot, 5 h, higher = more signal.
In experiment [8] the target is NADPH oxidase 2 (Homo sapiens) (UniProt P04839). Kind of experiment: NOX2-dependent H2O2 signal modulators, primary screen, NOX inhibitor project, cell-based, HEK293-NOX2, PMA-stimulated, Amplex Red fluorescence (AID 1159). Note: test concentration not given here. To be noted: 45 min, higher = more signal, called active from +8 up or from −8 down.
Chain of NADPH oxidase 2 (Homo sapiens) (P04839 whole entry, looked up): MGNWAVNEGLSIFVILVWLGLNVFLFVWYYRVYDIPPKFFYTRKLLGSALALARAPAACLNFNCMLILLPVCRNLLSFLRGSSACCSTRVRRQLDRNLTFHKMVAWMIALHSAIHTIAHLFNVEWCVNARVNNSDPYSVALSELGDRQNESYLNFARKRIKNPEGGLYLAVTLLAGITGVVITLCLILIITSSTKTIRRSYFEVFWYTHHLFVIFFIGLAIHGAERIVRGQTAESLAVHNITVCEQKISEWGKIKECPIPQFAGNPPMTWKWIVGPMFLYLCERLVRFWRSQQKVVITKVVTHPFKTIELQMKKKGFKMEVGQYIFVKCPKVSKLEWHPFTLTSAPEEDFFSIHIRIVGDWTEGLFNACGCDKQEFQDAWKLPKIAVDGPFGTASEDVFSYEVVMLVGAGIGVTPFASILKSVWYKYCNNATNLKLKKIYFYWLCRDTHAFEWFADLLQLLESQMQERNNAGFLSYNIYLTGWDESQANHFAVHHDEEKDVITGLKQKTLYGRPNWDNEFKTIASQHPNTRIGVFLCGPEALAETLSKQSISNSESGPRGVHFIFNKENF
For experiment [9], the target named is NADPH oxidase 4 (Homo sapiens) (UniProt Q9NPH5). Briefly: NOX4-dependent H2O2 signal modulators, primary screen, NOX inhibitor project, cell-based, HEK293-NOX4, tetracycline-induced, Amplex Red fluorescence (AID 1160). To be noted: 45 min, higher = more signal, called active from +8 up or from −8 down.
Chain of NADPH oxidase 4 (Homo sapiens) (Q9NPH5 whole entry, looked up): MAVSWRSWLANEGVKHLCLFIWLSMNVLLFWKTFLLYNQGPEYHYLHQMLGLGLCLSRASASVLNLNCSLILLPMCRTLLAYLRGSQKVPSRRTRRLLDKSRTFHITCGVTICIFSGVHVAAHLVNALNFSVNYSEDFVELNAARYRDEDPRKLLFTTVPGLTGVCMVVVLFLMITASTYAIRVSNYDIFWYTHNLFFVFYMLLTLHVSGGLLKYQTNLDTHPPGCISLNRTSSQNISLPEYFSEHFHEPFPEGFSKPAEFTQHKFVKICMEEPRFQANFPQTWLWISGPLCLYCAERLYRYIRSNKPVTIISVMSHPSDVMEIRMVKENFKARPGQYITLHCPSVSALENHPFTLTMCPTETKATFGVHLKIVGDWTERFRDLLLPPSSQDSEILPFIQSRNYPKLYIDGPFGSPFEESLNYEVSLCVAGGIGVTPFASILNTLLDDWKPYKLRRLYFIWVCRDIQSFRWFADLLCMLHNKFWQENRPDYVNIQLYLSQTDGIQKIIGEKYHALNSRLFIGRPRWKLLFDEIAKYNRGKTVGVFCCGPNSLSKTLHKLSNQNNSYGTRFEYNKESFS
Experiment [10] addresses NADPH oxidase 5 (Homo sapiens) (UniProt Q96PH1). Kind of experiment: NOX5-dependent H2O2 signal modulators, primary screen, NOX inhibitor project, cell-based, HEK293-NOX5, Amplex Red fluorescence (AID 1161). To be noted: HEK293-NOX5, ionomycin, 45 min, higher = more signal.

Chain of NADPH oxidase 5 (Homo sapiens) (Q96PH1 whole entry, looked up): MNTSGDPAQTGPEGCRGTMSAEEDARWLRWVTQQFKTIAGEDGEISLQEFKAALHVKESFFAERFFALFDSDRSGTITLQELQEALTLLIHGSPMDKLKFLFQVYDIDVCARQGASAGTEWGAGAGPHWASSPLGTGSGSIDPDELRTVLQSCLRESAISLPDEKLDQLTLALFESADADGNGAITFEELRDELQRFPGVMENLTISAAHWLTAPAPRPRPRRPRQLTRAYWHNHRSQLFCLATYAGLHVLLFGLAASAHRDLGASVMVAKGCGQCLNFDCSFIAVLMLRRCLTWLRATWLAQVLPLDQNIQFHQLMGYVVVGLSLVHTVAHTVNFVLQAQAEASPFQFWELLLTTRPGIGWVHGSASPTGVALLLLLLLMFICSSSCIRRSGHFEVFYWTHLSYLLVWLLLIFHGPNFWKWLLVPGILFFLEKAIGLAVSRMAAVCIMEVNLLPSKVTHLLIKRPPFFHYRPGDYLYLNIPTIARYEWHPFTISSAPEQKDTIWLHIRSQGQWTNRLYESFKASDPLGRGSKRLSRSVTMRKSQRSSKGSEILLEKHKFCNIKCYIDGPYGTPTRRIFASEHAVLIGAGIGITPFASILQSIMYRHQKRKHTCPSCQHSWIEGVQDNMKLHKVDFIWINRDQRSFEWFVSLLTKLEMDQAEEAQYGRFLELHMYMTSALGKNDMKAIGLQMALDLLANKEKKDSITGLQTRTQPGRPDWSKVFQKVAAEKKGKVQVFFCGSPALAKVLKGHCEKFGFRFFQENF

For the compound `O=C1O[C@H](c2ccccc2)[C@H](c2ccccc2)N2[C@H]1[C@@H](C(=O)NC[C@H](O)c1ccccc1)[C@]1(C(=O)Nc3ccccc31)[C@H]2c1ccc(O)cc1`, the z-score in experiment [1] is 0.281 (inactive); in [3], 2.49 (inactive); in [4], 1.29 (inactive); in experiment [5], -0.214 (inactive); in experiment [6], 1.29 (inactive); in experiment [7], -0.482. In addition, the z-score was -0.0983 (inactive) in [8], -0.705 (inactive) in [9] and 0.152 in experiment [10]. In [2], this compound registered a composite z-score of 0.0191.
For the compound `OB1C=CCC(CCc2ccccc2)O1` (stereo not given), the z-score in [1] is 3.28 (inactive); in [3] it was -0.263 (inactive); in experiment [4], -0.649 (inactive); in [5] it was -1.32 (inactive); in experiment [6], -2.19 (inactive); in [7], 0.946. Moreover, the z-score in experiment [8] is -1.05 (inactive); in experiment [9], 0.69 (inactive); in experiment [10], 1.22. Further, the composite z-score in experiment [2] was -0.0651.
For `C=C(C)[C@@H]1CC=C(C(O)C2C=CC3C(=O)NC(=O)C3N2Nc2ccc(Cl)cc2Cl)CC1` (stereo not given in full), the z-score in [1] was -2.9 (inactive); in [3], 5.74 (inactive); in experiment [4], 1.4 (inactive); in experiment [5], -0.372 (inactive); in experiment [6], 1.61 (inactive); in experiment [7], -1.02. The z-score in experiment [8] is -2.38 (inactive); in experiment [9], -6.41 (inactive); in experiment [10] it was -3.51. This compound also displayed a composite z-score in [2] of 0.266.
For the compound `CCOC(=O)C[C@H]1[C@H](OC(=O)c2ccc(C(=O)c3ccccc3)cc2)[C@@H](NC(=O)c2ccccc2)c2cc(OCCCO)ccc2N1C(=O)c1ccccc1`, the z-score is -0.402 (inactive) in experiment [1]; 2.54 (inactive) in [3]; 0.218 (inactive) in experiment [4]; 0.0495 (inactive) in [5]; 0.357 (inactive) in [6]; -0.294 in experiment [7]. For the same compound, the z-score in experiment [8] is -0.613 (inactive); in experiment [9], 0.646 (inactive); in experiment [10] it was 0.0914. For the same compound, in [2], the composite z-score came to 0.228.
Turning to `O=C(CS)NCCCCCNC(=O)[C@@H]1C[C@@H]2C(=O)NCC(=O)N2[C@@H]1c1cccc(OCCO)c1`, the z-score in experiment [1] is 3.02 (inactive); in [3], 2.11 (inactive); in [4], 0.151 (inactive); in experiment [5], -1.32 (inactive); in experiment [6], -1.85 (inactive); in experiment [7] it was 1.86. Also, the z-score in experiment [8] was 1.52 (inactive); in experiment [9], 1.06 (inactive); in experiment [10], 1.49. In experiment [2], the composite z-score was 0.269.
Take `CCCC=C(CCC)[C@@H](NC(=O)OCC(C)C)c1ccccc1`: the z-score in [1] was -1.93 (inactive); in experiment [3] it was -0.725 (inactive); in experiment [4], -0.732 (inactive); in experiment [5], 0.455 (inactive); in experiment [6], -1.61 (inactive); in experiment [7], 1.44. Further, the z-score in experiment [8] is -4.11 (inactive); in experiment [9], -3.58 (inactive); in [10], -2.7. In experiment [2], this compound had a composite z-score of 2.47.
For `COC(=O)[C@@]1(Cc2ccccc2)[C@H]2c3cc(C(=O)N4CCCC4)n(Cc4ccc(O)c(OC)c4)c3C[C@H]2CN1C(=O)c1ccccc1`, the z-score was -1.64 (inactive) in experiment [1]; 3.85 (inactive) in [3]; 0.496 (inactive) in experiment [4]; 0.393 (inactive) in [5]; 0.618 (inactive) in [6]; -0.347 in experiment [7]. In addition, the z-score was -2.57 (inactive) in [8], -6.07 (inactive) in experiment [9] and -3.82 in experiment [10]. In [2], the composite z-score is 0.0147.
With `O=C1NC(=O)C2C1C=CC(C(O)C=Cc1ccc([N+](=O)[O-])cc1)N2Nc1ccc(Cl)cc1Cl` (stereo not given), the z-score in experiment [1] is -2.11 (inactive); in experiment [3], 10.1 (active); in [4] it was 2.46 (inactive); in experiment [5] it was 2.09 (inactive); in experiment [6], 1.66 (inactive); in experiment [7], -1. The z-score in experiment [8] is -0.82 (inactive); in experiment [9], -6 (inactive); in [10], -1.45. Further, the composite z-score in experiment [2] was determined as 0.501.
With `COCCOC(=O)N1C(=O)[C@@]2(c3cc(C#CC4(O)CCCCCC4)ccc31)[C@H](c1ccccc1OCCO)N1[C@H](c3ccccc3)[C@H](c3ccccc3)OC(=O)[C@H]1[C@@H]2C(=O)N1CCc2cc(OC)c(OC)cc2C1`, the z-score in experiment [1] is 0.109 (inactive); in experiment [3], 2.53 (inactive); in experiment [4], 0.888 (inactive); in experiment [5] it was 0.467 (inactive); in experiment [6], 0.773 (inactive); in [7], 0.495. Also, the values for the z-score in experiment [8], in experiment [9] and in experiment [10] were 1.25 (inactive), 0.534 (inactive) and 1.82, respectively. For the same compound, the composite z-score in experiment [2] was 0.379.
With `NCCCCCNC(=O)[C@H]1C[C@H]2C(=O)N3CCC[C@H]3C(=O)N2[C@H]1c1ccc(O)cc1`, the z-score in experiment [1] was -0.607 (inactive); in experiment [3] it was 0.888 (inactive); in experiment [4], 0.0655 (inactive); in [5] it was -1.9 (inactive); in experiment [6], 0.0061 (inactive); in experiment [7] it was -0.604. For the same compound, the z-score in [8] is 0.0724 (inactive); in experiment [9] it was 0.719 (inactive); in [10] it was -0.182. The compound further showed a composite z-score in experiment [2] of 1.17.
As to `COC(=O)c1c2oc(c1C(=O)OC)C(=O)NC1(CCCCC1)c1cn(nn1)C[C@H](Cc1ccccc1)NC(=O)N[C@H](CO)CC2`, the z-score in experiment [1] was 2.35 (inactive); in experiment [3], 1.66 (inactive); in experiment [4] it was -0.265 (inactive); in experiment [5], 0.869 (inactive); in [6], 0.285 (inactive); in experiment [7], 0.229. The results for the z-score in [8], in experiment [9] and in [10] were -0.463 (inactive), 1.26 (inactive) and -0.0346, respectively. In addition, the composite z-score in [2] is -0.258.
